In PubChem BioAssay (Tox21):
“And” between values parts separate entries of the source, which are not always exact repeats. Equal values may be shown once. Records with an inconclusive call do not appear. Where a call stands in place of a potency, no number is given. Where a structure was tested more than once in an assay, its records may differ in their call. The source made the active and inactive calls. Unless noted, calls follow the shape of the dose curve; as a rule, active = well fitted cell-killing curve with a large enough effect in the repeat runs; inconclusive = weak or mixed curves; inactive = no such curve, though single readings can be large or run the other way.

target: Peroxisome proliferator-activated receptor delta (Homo sapiens) (UniProt Q03181); experiment: qHTS assay to identify small molecule agonists of the peroxisome proliferator-activated receptor delta (PPARd) signaling pathway (AID 743212; calls by dose curve); settings: HEK293H PPARd-UAS-bla, beta-lactamase FRET ratio, 17 h; series mostly up to 62.6 µM
Method in brief: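 HEK293H UAS-bla reporter cells, human PPARd system; compounds delivered in DMSO after 5 h plating, then at 37 C. Beta-lactamase FRET read, 2 h RT substrate step.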

Chain of Peroxisome proliferator-activated receptor delta (Homo sapiens) (Q03181 whole entry, looked up): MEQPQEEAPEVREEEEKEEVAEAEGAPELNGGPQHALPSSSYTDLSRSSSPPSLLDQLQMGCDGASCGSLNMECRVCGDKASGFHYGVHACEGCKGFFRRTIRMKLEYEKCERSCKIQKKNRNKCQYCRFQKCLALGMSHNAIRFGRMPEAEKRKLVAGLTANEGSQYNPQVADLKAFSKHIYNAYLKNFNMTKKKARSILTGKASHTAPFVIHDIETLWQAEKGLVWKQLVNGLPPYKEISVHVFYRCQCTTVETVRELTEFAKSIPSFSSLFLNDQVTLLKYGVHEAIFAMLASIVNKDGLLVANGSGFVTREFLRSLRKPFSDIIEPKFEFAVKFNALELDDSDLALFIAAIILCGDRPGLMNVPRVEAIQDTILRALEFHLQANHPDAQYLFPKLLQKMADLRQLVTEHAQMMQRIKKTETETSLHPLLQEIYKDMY

Row | SMILES | outcome | activation
1 | CCN(CC)CCCN(c1ccccc1)C1Cc2ccccc2C1 | inactive | 
2 | CN(C)c1ccc(N=Nc2ccccc2C(=O)O)cc1 | inactive | 
3 | CCCCCCC(C)OC(=O)COc1nc(F)c(Cl)c(N)c1Cl (stereo unspecified) | inactive | 
4 | CCCCCCCCCCCCCOP(=O)(O)O | inactive | 
5 | COc1ccc(-n2nc(CCC(=O)N(C)O)cc2-c2ccc(Cl)cc2)cc1 | inactive | 
6 | CCc1ccc(O)c(C(C)(C)C)c1 | inactive | 
7 | Cc1nc(Nc2ncc(C(=O)Nc3c(C)cccc3Cl)s2)cc(N2CCN(CCO)CC2)n1 | inactive | 
8 | Brc1ccccc1-c1ccccc1 | inactive | 
9 | N[C@@H](CSSC[C@H](N)C(=O)O)C(=O)O |  | -7.58% [at 0.55 µM] (inactive)
10 | c1cc(OCC2CO2)cc(OCC2CO2)c1 (stereo unspecified) | inactive | 
11 | O=C(O)c1cccc(Cl)n1 | inactive | 

tested on: not listed separately; experiment: qHTS assay to identify small molecule antagonists of the peroxisome proliferator-activated receptor delta (PPARd) signaling pathway - cell viability counter screen (AID 743213); settings: PPARd-bla HEK293H viability, CellTiter-Glo luminescence, 17 h; series mostly up to 62 µM; also: nearly all actives have a fitted effect of over 50% in size; also: potency is read from the fitted curve at half-maximal effect
Method in brief: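 PPARd-bla HEK293H cells (3000/well) got compound plus 300 nM L165041 agonist for 17 h at 37 C. Viability in the same wells came from CellTiter-Glo luminescence after 30 min at room temperature.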

Row | SMILES | Potency
12 | CCCCOC(=O)C(C)CC (stereo unspecified) | 49 µM (active)
13 | CCOC(=O)C1=C(C)NC(C)=C(C(=O)OCC)C1c1ccccc1/C=C/C(=O)OC(C)(C)C | 18.8 µM (active)
14 | CCN1CCN(c2cc(-c3ccc(F)cc3)c3c(n2)CCCCCC3)CC1 | inactive
15 | C/C=C/C(=O)Oc1c(CCCCCC(C)C)cc([N+](=O)[O-])cc1[N+](=O)[O-] | 24.5 µM (active)
16 | C[C@@]12C(=O)OC(=O)[C@]1(C)C1CCC2O1 | 8.41 µM (active)
17 | CCCCCCCOC(=O)c1ccc(O)cc1 | inactive and 34.7 µM (active)
18 | COc1cc(C(=O)NS(=O)(=O)c2ccccc2C)ccc1Cc1cn(C)c2ccc(NC(=O)OC3CCCC3)cc12 | inactive
19 | CCO[Si](CCCSSSSCCC[Si](OCC)(OCC)OCC)(OCC)OCC | inactive
20 | COC(=O)[C@]1(C)CCC[C@@]2(C)[C@H]1CC=C1C=C(C(C)C)CC[C@@H]12 | inactive
21 | CC(C)(C)C1=CC(=O)C=C(C(C)(C)C)C1=O | inactive
22 | Clc1ccccc1CN1CCc2sccc2C1 | inactive
23 | Cc1ccc(N)cc1O | inactive
24 | N#CSCSc1nc2ccccc2s1 | 4.9 µM (active)
25 | COc1ccc2sc(C(=O)Nc3nnn[nH]3)c(OC(C)C)c2c1 | inactive

target: Peroxisome proliferator-activated receptor delta (Homo sapiens) (UniProt Q03181); experiment: qHTS assay to identify small molecule antagonists of the peroxisome proliferator-activated receptor delta (PPARd) signaling pathway (AID 743215; active = well fitted inhibition curve with a large enough effect in the signal ratio in the repeat runs, not every such curve was filed as active; the % refers to the signal ratio;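 also: cells stimulated with agonist L165041 at 300 nM final during compound exposure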; also: potency is read from the fitted curve at half-maximal effect); settings: HEK293H PPARd-UAS-bla, beta-lactamase FRET ratio, antagonist, 17 h; series mostly up to 62 µM
Method in brief: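 PPARd-bla HEK293H cells (UAS-bla reporter) preincubated 5 h, then given compound plus 300 nM final L165041 agonist for 17 h at 37 C. Beta-lactamase activity read by LiveBLAzer B/G FRET substrate fluorescence after 2 h at room temperature.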

Row | SMILES | Potency
26 | CCN1CCN(c2cc(-c3ccc(F)cc3)c3c(n2)CCCCCC3)CC1 | inactive
27 | CCN(CC)CCCN(c1ccccc1)C1Cc2ccccc2C1 | inactive
28 | CCCCCCC(C)OC(=O)COc1nc(F)c(Cl)c(N)c1Cl (stereo unspecified) | inactive
29 | CCCCCCCCCCCCCOP(=O)(O)O | inactive
30 | Cc1nc(Nc2ncc(C(=O)Nc3c(C)cccc3Cl)s2)cc(N2CCN(CCO)CC2)n1 | 0.473 µM (active)
31 | Cc1ccc(CCn2c3c(c4cc(Cl)ccc42)CN(C)CC3)cn1 | inactive
